Most compounds without a hit are left out; they make up all but 1.4% or so of the library.
AmpC no deterg: qHTS Inhibitors of AmpC Beta-Lactamase (assay without detergent); P00811; Potency, µM (titrated, usually from 57.1 µM), most hits filed as inhibitors; AmpC nitrocefin hydrolysis, absorbance 480 nm, 0.0001% Triton; hit rate 0.52% among 330,000; further: nearly all actives have a fitted effect of over 20% in size
Target sequence (P00811 whole entry, looked up): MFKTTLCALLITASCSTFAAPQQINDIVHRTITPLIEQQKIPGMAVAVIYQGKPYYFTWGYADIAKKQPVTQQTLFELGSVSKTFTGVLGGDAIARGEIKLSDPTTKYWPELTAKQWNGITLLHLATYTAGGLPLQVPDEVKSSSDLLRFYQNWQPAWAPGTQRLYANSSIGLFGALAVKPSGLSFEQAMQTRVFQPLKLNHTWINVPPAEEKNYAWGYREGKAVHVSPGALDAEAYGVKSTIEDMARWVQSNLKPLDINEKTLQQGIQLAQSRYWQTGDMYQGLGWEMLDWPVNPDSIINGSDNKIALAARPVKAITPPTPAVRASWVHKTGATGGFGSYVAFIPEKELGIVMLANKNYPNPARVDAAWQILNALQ
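20 mM phosphate pH 7.0 + 0.01% (detergent screen) or 0.0001% Triton X-100; 5.3 nM AmpC reagent; cpd preinc 15 min RT; nitrocefin (800 uM stock) to start; A480 q20 s × 4 min; Activity was normalised to no-enzyme and no-compound control wells.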
Vaccinia mCherry: qHTS for Stage-Specific Inhibitors of Vaccinia Orthopoxvirus: mCherry Reporter Primary qHTS. Vaccinia virus mCherry reporter infection, fluorescence. Potency, µM (top dose mostly 36.5 µM), hits mostly inhibitors. hit rate 0.63% among 310,000; calls by dose curve; tested in A549 cells; further: nearly all actives have a fitted effect of over 35% in size
SARS PLP yeast: qHTS of Yeast-based Assay for SARS-CoV PLP; hit rate 0.19% among 330,000; Potency, µM (top dose mostly 32.9 µM), actives largely listed as activators; AID 485353, 2010; S. cerevisiae expressing SARS-CoV PLpro, growth rescue; calls by dose curve; further: nearly all actives have a fitted effect of over 55% in size
Vaccinia Venus: qHTS for Stage-Specific Inhibitors of Vaccinia Orthopoxvirus: Venus Reporter Primary qHTS | hit rate 0.46% among 330,000 | Potency, µM (doses to about 36.5 µM), actives largely listed as inhibitors | AID 720580, 2013 | Vaccinia virus Venus reporter expression, fluorescence; calls by dose curve; tested in A549 cells; further: nearly all actives have a fitted effect of over 30% in size
AMA1 RON2 block: qHTS for Inhibitors of AMA1-RON; Towards Development of Antimalarial Drug Lead: Primary Screen. Plasmodium falciparum AMA1 (3D7) - RON2 peptide interaction. AlphaScreen AMA1-biotinylated RON2 peptide binding. Potency, µM (top dose mostly 58.2 µM), usual class: inhibitors. hit rate 0.2% among 360,000. AID 720542, 2013; further: nearly all actives have a fitted effect of over 45% in size
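AMA1 (3D7) with his tag at 25 nM final met compounds first, then biotinylated RON2 peptide at 25 nM; detection used donor plus acceptor beads, 10 µg/mL apiece, read by AlphaScreen after 30 min at room temperature.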
AmpC inh detg: qHTS Inhibitors of AmpC Beta-Lactamase (assay with detergent). P00811. AmpC hydrolysis of nitrocefin, absorbance 480 nm, 0.01% Triton. Potency, µM (titrated, usually from 114 µM), usual class: inhibitors. hit rate 0.041% among 370,000. AID 485294, 2010; further: nearly all actives have a fitted effect of over 25% in size
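20 mM phosphate pH 7.0 + 0.01% (detergent screen) or 0.0001% Triton X-100; 5.3 nM AmpC reagent; cpd preinc 15 min RT; nitrocefin (800 uM stock) to start; A480 q20 s × 4 min; Activity was normalised to no-enzyme and no-compound control wells.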
A number is an active result; 0 = inactive; ? = inconclusive; - = no result shown; [ ] = remark or other dose. Unless noted, the call rests on the fitted dose curve; in most records, active means well fitted curve in the direction sought with a large enough effect; inconclusive means small, poorly fitted or top-dose-only effect, or another doubt; inactive means no such curve, though single readings can be large; an effect the other way counts as inactive or inconclusive.

SMILES | AmpC no deterg | Vaccinia mCherry | SARS PLP yeast | Vaccinia Venus | AMA1 RON2 block | AmpC inh detg
COc1ccc(CCNCCN2CCOCC2)cc1 | 0 | - | 0 | - | 14µM | 0
COc1cc(=O)n2c(c1C(=O)NC(C)c1ccco1)CCN(C(=O)c1cc(C)cc(C)c1)CC2 (stereo not drawn) | - | 0 | - | 0 | - | -
COc1ccc(CCN)cc1OC | 0 | 0 | 0 | 0 | 0 | 0
C[C@]12c3[nH]c4cc(-c5ccco5)ccc4c3CCN1C(=O)[C@@H](CC(=O)NCc1cccc(C(F)(F)F)c1)C[C@@H]2C(=O)N1CCCCC1 | 0 | 11µM | 0 | ? | ? | -
CCCCCCCCCCC1=C(C)C(=O)C(OC)=C(OC)C1=O | - | 0 | - | 0 | - | -
C=CCSc1nc2ccccc2n1C(=O)/C=C/c1ccc(OC)c(OC)c1 | 0 | - | 0 | - | 0 | 0
CN(C)CC(CCC(CN(C)C)C(=O)c1ccccc1)C(=O)c1ccccc1 (stereo not drawn) | 0 | ? | 0 | 11µM | 0 | 0
O=[N+]([O-])c1cc(Cl)cc2c1nc(NCCO)c1ccccc12 | 0 | 0.89µM | 0 | ? | 0 | ?
Cc1ccc(CNc2ncnc3sc(C(=O)N4CCC(N5CCCC(O)C5)CC4)c(C)c23)o1 (stereo not drawn) | - | 0 | - | 0 | - | -
COc1ccccc1N1CCN(c2nc(CNC(=O)c3ccccc3F)nc3ccccc23)CC1 | - | 0 | - | 0 | - | -
O=C(NNC(=O)c1ccccc1O)c1ccc(-c2ccc([N+](=O)[O-])cc2)o1 | 0 | 10µM | 0 | ? | 0 | 0
CCN(CCO)c1ccc(Nc2cc(-c3ccc(-c4ccccc4)cc3)ncn2)cc1 | - | 32µM | - | 0 | ? | -
CCOc1cc(S(=O)(=O)N(CC)CC)ccc1F | 0 | - | 0 | - | 0 | 0
O=[N+]([O-])c1cccc2nc3ccccc3c(NCCCn3ccnc3[N+](=O)[O-])c12 | - | 2.8µM | - | 1.4µM | 0 | -
CCc1ccccc1-n1c(SCC(=O)NC)nnc1-c1cccnc1 | 0 | 0 | 0 | 0 | 0 | 35µM
O=C(CC(CC(=O)c1ccccc1)c1ccccc1)c1ccccc1 | 0 | - | 0 | - | 0 | 0
COc1ccc(CNC(=O)c2ccc(Br)cc2)cc1 | 0 | - | 0 | - | - | 0
O=C(NCc1cccnc1)c1ccc(-c2ccc(Cl)cc2)o1 | 0 | - | 0 | - | 0 | 0
O=C1C(NS(=O)(=O)c2ccc(Cl)cc2)=C(N2CCCCC2)C(=O)c2ccccc21 | 0 | 0 | 0 | 0 | 11.2µM | 0
CCOc1ccccc1NC(=O)C1CCCN(S(=O)(=O)c2cccc3cccnc23)C1 (stereo not drawn) | 5.6µM | 0 | 0 | 0 | 0 | 0
C/C(CC(=O)NC(C)(C)C)=N\NC(N)=S | 0 | 10µM | ? | ? | 0 | 0
Cc1ccc(S(=O)(=O)/N=C2/C=C(Sc3ncn[nH]3)C(=O)c3ccccc32)c(C)c1 | 25µM | - | 0 | - | - | 0
CC(C)c1ccc2[nH]c(O)c(N=NC(=S)NCCc3ccccc3)c2c1 | 0 | - | ? | - | 0 | 0
O=C(CCN1C(=O)/C(=C\c2ccccc2F)SC1=S)N1CCOCC1 | - | ? | - | 13µM | 0 | -
CCCCOc1ccc(C(=O)C(CN2CCOCC2)c2ccccc2)cc1 (stereo not drawn) | 0 | 16µM | 0 | ? | 0 | 0
SMILES | AmpC no deterg | Vaccinia mCherry | SARS PLP yeast | Vaccinia Venus | AMA1 RON2 block | AmpC inh detg
COc1cc(-c2cc(C)c3cccc(OC)c3n2)cc2c1OCCN(C(=O)CCn1ccc(C)n1)C2 | - | 0 | - | 0 | - | -
O=C(Cc1cccc2ccccc12)N/N=C/c1ccc(F)cc1 | 0 | 0 | 0 | 0 | 0 | 0
CC(C)=CCc1c2c(c3occ(-c4ccc(O)cc4)c(=O)c3c1O)C=CC(C)(C)O2 | 15.8µM | ? | ? | ? | 0 | 0
COc1ccccc1C(=O)Nc1ccc(OCc2cc(=O)n3cccc(C)c3n2)cc1 | - | 0 | - | 0 | - | 0
C=CCOc1ccc(C(c2c(C(=O)O)[nH]c3ccccc23)c2c(C(=O)O)[nH]c3ccccc23)cc1 | 22µM | 0 | 0 | 0 | 0 | 0
Nc1ccc(Cn2ccc3c4c(N)nc(N)nc4ccc32)cc1 | - | 0.35µM | - | ? | ? | -
CC(C)C(NS(=O)(=O)c1cccs1)C(=O)NCc1ccc2c(c1)OCO2 (stereo not drawn) | 40µM | 0 | 0 | 0 | 0 | 0
Cc1cnc(C)c(-c2ccc(F)c3c2OC(CNC(=O)Cc2c(C)[nH]c4ccccc24)C3)n1 (stereo not drawn) | - | 0 | - | 0 | - | -
Cc1sc2ncnc(N3CCC(C(=O)N(C)CC(=O)Nc4ccc(Cl)c(C(F)(F)F)c4)CC3)c2c1C | 0 | 10µM | 0 | ? | 0 | 0
O=[N+]([O-])c1cc(/C=N/Nc2nc3ccccc3[nH]2)c(O)cc1O | 0 | 2.8µM | 16µM | ? | ? | 0
COc1cccc(CNC(=O)c2c(OC)cc(=O)n3c2CCN(C(=O)C2=C(C)OCCO2)CC3)c1 | - | 0 | - | 0 | - | -
COc1ccc(-c2nc(-c3ccc(NC(=O)c4ccc(Br)o4)cc3)no2)cc1OC | 0 | - | 0 | 32µM | 0 | 0
COCCN1CCN(C(=O)c2cnn(-c3nccc(-c4ccco4)n3)c2C2CC2)CC1 | - | 0 | - | 0 | - | -
Cc1cc(Nc2cccc(C(F)(F)F)c2)n2nc(C)nc2n1 | 0 | - | 0 | 10µM | 0 | 0
COC(CNC(=O)c1ccc(CS(=O)(=O)c2ccc(C)cc2)o1)OC | 0 | 0 | 0 | 0 | 0 | 0
COc1cc2c(cc1OC)CN(Cc1cc(=O)oc3cc(C)c(Cl)cc13)CC2 | 10µM | 0 | 0 | 0 | 0 | 0
NC(c1ccccc1)c1csc(NC(=O)Nc2cccc(Cl)c2)n1 (stereo not drawn) | - | 0 | - | 10µM | 0 | -
CN(C)c1ccc(CNC(=O)C2(C)Cc3c(-c4cccc(C(F)(F)F)c4)ccnc3O2)cc1 (stereo not drawn) | - | 0 | - | ? | 25µM | -
Cn1c(=O)c2c(SCc3cccnc3)nc(CC(C)(C)C)nc2n(C)c1=O | 0 | 0 | 0 | 0 | 0 | ?
COc1cc(-c2c(OC)cccc2OC)cc2c1OCCN(Cc1cn[nH]c1-c1ccc(Cl)cc1)C2 | - | 0 | - | 0 | - | -
COc1cc2c(CCNC(C)=O)c[nH]c2cc1O | - | 0 | - | 0 | 4.5µM | -
C[C@@H]1CN([C@@H](C)CO)C(=O)c2cc(NC(=O)Nc3ccc(F)cc3)ccc2O[C@@H]1CN(C)Cc1ccc(Oc2ccccc2)cc1 | 0 | ? | 0 | 10µM | ? | -
COc1cccc(C2(CC(=O)N3CCCCC3CO)CC(=O)N(C)C2=O)c1 (stereo not drawn) | - | 0 | - | 0 | - | -
CC1(C(=O)NC2CCCCC2)Cc2ccccc2C(=O)N1Cc1ccc(Cl)cc1 (stereo not drawn) | - | 0 | - | 0 | - | 0
COc1cccc(/C=N/Nc2ccnc(=O)[nH]2)c1O | 0 | 0.79µM | 0 | ? | 0 | 0
CCNC(=S)Nc1ccc(N(c2ccccc2)C(C)C)cc1 | 0 | - | 0 | - | 0 | 0
O=c1[nH]c2c(s1)C(c1ccc(O)cc1)C1C3CCC(C3)C1S2 (stereo not drawn) | 45µM | ? | 0 | 0 | 0 | 0
O=C(Nc1ccc(N2CCN(c3ccc(C(F)(F)F)cn3)CC2)nc1)c1cccs1 | 0 | 0[7.34 µM] | 0 | 0[7.34 µM] | 0 | 0
CCc1cc(C(=O)NCC2Cc3cc(-c4ccccc4C(C)=O)ccc3O2)no1 (stereo not drawn) | - | 0 | - | 0 | - | -
CCOC(=O)c1sc(N/N=C/c2ccccc2)nc1C | 0 | 0 | 0 | 0 | 0 | 0

Screening results from PubChem BioAssay.
